# Several values for one entry are separate records, joined by “and”; a condition that tells them apart may be missing. Equal values may be shown once. Activity calls are given as the source filed them.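 The calls were made as follows, unless noted: active = at least 20% inhibition of 6-phosphogluconate dehydrogenase activity; inactive = the rest.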
# How the values were obtained:
# [1] = biological target: 6-phosphogluconate dehydrogenase, decarboxylating (Homo sapiens) (UniProt P52209); experiment: 6PGD enzyme inhibitors, primary screen, biochemical, human, recombinant enzyme, NADPH absorbance (AID 1159550); settings: recombinant 6PGD, NADPH absorbance 341 nm; at 10 µM; stronger effect = higher value
# Chain of 6-phosphogluconate dehydrogenase, decarboxylating (Homo sapiens) (P52209 whole entry, looked up): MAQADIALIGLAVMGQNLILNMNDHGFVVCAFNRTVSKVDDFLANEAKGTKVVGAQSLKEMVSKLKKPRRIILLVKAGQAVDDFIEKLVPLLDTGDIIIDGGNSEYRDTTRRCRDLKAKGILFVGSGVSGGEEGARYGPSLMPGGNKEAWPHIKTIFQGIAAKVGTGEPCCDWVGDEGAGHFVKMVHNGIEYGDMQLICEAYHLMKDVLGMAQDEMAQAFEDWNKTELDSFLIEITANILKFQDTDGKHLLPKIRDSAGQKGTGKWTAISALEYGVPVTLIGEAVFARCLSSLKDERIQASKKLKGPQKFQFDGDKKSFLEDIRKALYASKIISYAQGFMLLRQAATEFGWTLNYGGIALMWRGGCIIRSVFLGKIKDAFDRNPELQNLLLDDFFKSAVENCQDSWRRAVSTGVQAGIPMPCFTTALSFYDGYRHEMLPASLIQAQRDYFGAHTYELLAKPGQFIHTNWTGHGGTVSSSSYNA
# [2] = stimulators of nuclear beta-catenin in C2C12, primary screen, imaging, WNT3A-conditioned medium, mouse C2C12, NPC library (AID 1117326; in the data active = nuclear beta-catenin stimulation mostly above about 4.2%, no sharp cut-off; inactive = mostly below about 10%); settings: stronger effect = higher value
# [3] = stimulators of insulin release from INS-1E, primary screen, cell-based, 5 mM glucose, NPC library (AID 1117329;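 active = compound raises insulin release from rat beta cells at 5 mM glucose, no numeric limit stated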); settings: rat INS-1E insulin secretion, at 10 µM, stronger effect = higher value
# [4] = glucagon-like peptide 1 release enhancers, primary assay, NCI-H716 cell line, NPC library (AID 1117341;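 active = compound raises GLP1 secretion from the human gut endocrine cells, with no numeric limit stated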); settings: NCI-H716 cells, at 10 µM, stronger effect = higher value
# [5] = polyglutamine-triggered caspase-3 activation inhibitors, cell-based (AID 1583); settings: polyglutamine-induced caspase-3 activation, cell assay; stronger effect = higher value;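 tested at 10 µM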
# [6] = suppressors of polyQ aggregation in yeast, 75Q-TubU reporter (AID 1593); settings: Yeast 75Q polyglutamine aggregation reporter
# [7] = liver-stage malaria parasite growth inhibition, primary screen, cell-based, HepG2, luciferase luminescence, HepG2 viability (AID 624349; in the data active = parasite load remaining mostly below about 12%, no sharp cut-off; inactive = mostly above about 10%;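 also: 100% = mean of DMSO negative control wells on the same plate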); settings: P. berghei liver stage in HepG2, luciferase luminescence, concentration not given here; parasite load remaining: stronger effect = lower value; viability: measured here: HepG2 viability without parasites
# [8] = growth inhibition of GSK3B-pretreated HCT116 cells – cell-based, CellTiter-Glo, 0.2 to 20 µM (AID 1117336;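 active = compounds lowering colon cancer cell viability after pretreatment blocking the GSK3B kinase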); settings: HCT116 viability after GSK3B inhibitor, at 20 µM, stronger effect = higher value
# [9] = inhibition of endothelial tube formation, primary screen, imaging, VEGF stimulated, CD31 staining, tube area, NPC library (AID 1117340;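 active = compound that reduces growth-factor-driven endothelial tube area in a mixed cell culture, no cutoff stated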); settings: VEGF-stimulated ADSC/ECFC co-culture, at 10 µM, stronger effect = higher value
# [10] = HCT116 colon cancer cell growth inhibition, primary screen, CellTiter-Glo luminescence, NPC library (AID 1117342;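 active = compounds that lower survival of HCT116 colon cancer cells in the luminescence readout, no numeric limit stated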); settings: at 20 µM (top of the series)
# [11] = CellTiter-Glo luminescent readout of SW480 viability loss, NPC library primary (AID 1117343;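 active = compounds that lower viability of the colon cancer cells in the luminescence readout, with no numeric limit stated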); settings: CellTiter-Glo luminescence; at 20 µM (top of the series)
# [12] = decreased DLD-1 cellular survival, CellTiter-Glo luminescent readout, NPC compound collection, primary HTS (AID 1117346;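 active = compounds that lower survival of DLD-1 colon cancer cells in the luminescence readout, no cutoff given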); settings: DLD-1 viability, CellTiter-Glo luminescence; at 20 µM (top of the series)
# [13] = differential killing of epithelial or mesenchymal cells, primary screen, imaging, PC-3E GFP, TEM4-18 mCherry, co-culture (AID 1345086;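 active = compounds killing one labelled cell type while sparing the other, by normalised counts and ratio limits, not self-fluorescent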;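 also: cells exposed to compound for 72 h before imaging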;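 as to red/green cell ratio (normalised): normalised mesenchymal count divided by normalised epithelial count so high means epithelial killing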); settings: imaging cell counts, at 1 µM
# [14] = test system: Aerobactin synthetase IucA (Klebsiella pneumoniae hvKP1); experiment: Biochemical IucA enzyme inhibition primary screen of the Spectrum library (AID 1346200; call rule not given here;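 also: 100% = wells without compound and 0% = wells lacking enzyme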); settings: malachite green pyrophosphate, A620, at 8 µM, stronger effect = lower value
# [15] = sensitizers of A549 cells to miR-34 induction, primary screen, imaging, A549 dox-inducible miR-34, nuclei and caspase counts (AID 1347080;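 active = compounds whose cell count with miR-34 switched on is under 0.7 times the count with it off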); settings: A549 miR-34 inducible, Hoechst nuclei count, 48 h
# [16] = biological target: NAD(+) hydrolase SARM1 (Homo sapiens) (UniProt Q6SZW1); experiment: SARM1 TIR NADase inhibitors, cell lysate, NAD-Glo luminescence (AID 1508614;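 active = compound whose remaining NAD level is above about 45 nM, limit read from the data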;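 also: higher remaining NAD means stronger inhibition of SARM1 NADase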); settings: SAM-TIR HEK293T lysate NADase, at 1 µM, stronger effect = higher value
# Chain of NAD(+) hydrolase SARM1 (Homo sapiens) (Q6SZW1 whole entry, looked up, the tested form may be a part): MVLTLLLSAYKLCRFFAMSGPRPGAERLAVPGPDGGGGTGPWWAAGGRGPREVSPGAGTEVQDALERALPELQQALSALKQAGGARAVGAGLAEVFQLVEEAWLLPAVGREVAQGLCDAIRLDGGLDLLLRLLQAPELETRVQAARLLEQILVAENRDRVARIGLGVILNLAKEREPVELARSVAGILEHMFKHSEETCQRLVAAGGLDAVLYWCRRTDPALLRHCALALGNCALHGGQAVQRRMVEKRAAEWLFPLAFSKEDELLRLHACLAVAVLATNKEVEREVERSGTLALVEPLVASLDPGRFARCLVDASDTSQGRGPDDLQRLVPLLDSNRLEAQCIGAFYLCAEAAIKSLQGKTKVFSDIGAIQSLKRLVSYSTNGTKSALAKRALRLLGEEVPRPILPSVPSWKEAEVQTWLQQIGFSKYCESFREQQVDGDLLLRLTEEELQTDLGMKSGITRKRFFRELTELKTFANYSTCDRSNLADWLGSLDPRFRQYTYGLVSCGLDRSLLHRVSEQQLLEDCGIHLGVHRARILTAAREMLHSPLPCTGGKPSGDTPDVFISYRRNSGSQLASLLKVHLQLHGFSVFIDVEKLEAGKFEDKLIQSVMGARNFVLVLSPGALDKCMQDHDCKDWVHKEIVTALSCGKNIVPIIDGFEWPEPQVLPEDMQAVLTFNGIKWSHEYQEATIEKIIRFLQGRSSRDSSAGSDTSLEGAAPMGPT
# [17] = biological target: Mitogen-activated protein kinase 7 (Homo sapiens) (UniProt Q13164); experiment: ERK5 transactivation activators in reporter cells, primary screen, cell-based, HTS (AID 1508626;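 active = luciferase signal above three times the same-plate solvent-only control wells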;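 also: luciferase driven by Gal4-ERK5 fusion binding five Gal4 sites before minimal TATA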); settings: HeLa Gal4-ERK5 transactivation, 18 h, at 5 µM, stronger effect = higher value
# Chain of Mitogen-activated protein kinase 7 (Homo sapiens) (Q13164 whole entry, looked up, the tested form may be a part): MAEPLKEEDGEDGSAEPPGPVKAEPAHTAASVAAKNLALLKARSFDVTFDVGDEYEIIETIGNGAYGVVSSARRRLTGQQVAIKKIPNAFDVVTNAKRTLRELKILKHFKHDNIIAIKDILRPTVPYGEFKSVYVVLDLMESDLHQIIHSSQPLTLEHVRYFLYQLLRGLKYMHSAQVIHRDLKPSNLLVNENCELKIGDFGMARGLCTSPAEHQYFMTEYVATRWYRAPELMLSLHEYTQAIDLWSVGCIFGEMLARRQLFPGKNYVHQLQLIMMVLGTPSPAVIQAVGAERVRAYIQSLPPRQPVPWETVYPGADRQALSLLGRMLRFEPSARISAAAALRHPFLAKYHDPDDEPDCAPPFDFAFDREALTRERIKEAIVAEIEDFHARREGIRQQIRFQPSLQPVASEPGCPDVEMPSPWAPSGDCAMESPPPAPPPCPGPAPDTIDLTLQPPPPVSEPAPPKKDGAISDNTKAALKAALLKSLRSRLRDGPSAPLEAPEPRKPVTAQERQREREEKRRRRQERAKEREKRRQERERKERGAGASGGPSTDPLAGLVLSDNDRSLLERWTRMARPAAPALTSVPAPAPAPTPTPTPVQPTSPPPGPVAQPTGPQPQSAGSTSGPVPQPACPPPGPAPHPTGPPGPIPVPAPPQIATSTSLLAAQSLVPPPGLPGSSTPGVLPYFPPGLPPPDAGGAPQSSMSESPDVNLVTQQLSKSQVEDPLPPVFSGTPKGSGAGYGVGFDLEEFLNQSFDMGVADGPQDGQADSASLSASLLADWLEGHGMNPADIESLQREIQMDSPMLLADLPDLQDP
# [18] = hESC survival regulators, cell-based (AID 493140; call rule not given here;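 also: cells exposed to compounds for four days before counting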); settings: human embryonic stem cell survival screen; stronger effect = higher value
# [19] = survival rescue of mitochondrial mutant cells in low glucose, primary screen, MELAS cybrids, Rieske KO mouse fibroblasts, CellTiter-Glo (AID 1508586;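 active = mean z-score across replicates of 1.96 or higher in either the MELAS or the Rieske mutant cell line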;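 also: z relative to plate mean and SD of compound and empty wells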)
# [20] = viability rescue of complex I mutant cybrids, primary screen, cell-based, galactose medium, ATP luminescence (AID 1645843;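 active = z-score of at least 1.8 in each of two replicates, scored against plate mean and spread of sample wells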;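 also: positive z means more ATP and so rescue of galactose-driven cybrid death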); settings: complex I mutant cybrid cells, 72 h, stronger effect = higher value
# [21] = measured here: relative caspase fold change +Dox/-Dox
# [22] = measured here: total cells with miR-34 induction, stronger effect = lower value
# [23] = measured here: total cells without miR-34 induction
structure (smiles),measurement,setting,value
C=C[C@H]1CN2CCC1C[C@H]2[C@H](OC(=O)OCC)c1ccnc2ccc(OC)cc12 (stereo partly drawn),inhibition,[1],4.32% (inactive)
ClC1=C(Cl)C2(Cl)C(CBr)CC1(Cl)C2(Cl)Cl (stereo not drawn),nuclear beta-catenin stimulation,[2]; at 10 µM,1.7% (inactive)
same,nuclear beta-catenin stimulation,"[2]; stimulation, at 2 µM",5.3%
same,insulin secretion stimulation,[3],0.2% (inactive)
same,GLP1 secretion stimulation,[4],16.3% (inactive)
CN(C)C(=S)SSC(=S)N(C)C,inhibition,[5],37.5%
same,score,[6],0.02
same,parasite load remaining,[7],69.7% (inactive) and -0.72% (inactive)
same,viability,[7],84.1% and 106%
same,nuclear beta-catenin stimulation,[2]; at 10 µM,68.4% (active)
same,nuclear beta-catenin stimulation,"[2]; stimulation, at 2 µM",48.7%
same,viability decrease,[8],65% (active)
same,tube area decrease,[9],39.3% (inactive)
same,inhibition of viability,[10],16.3% (inactive)
same,viability decrease (inhibition),[11],62.7% (active)
same,viability decrease (inhibition),[12],59.7% (active)
same,inhibition,[1],-10.3% (inactive)
same,red/green cell ratio (normalised),[13]; actives lie on both sides,1.29 (inactive)
same,normalised cell number,[13]; measured here: epithelial PC-3E GFP cell survival,0.66
same,normalised cell number,[13]; measured here: mesenchymal TEM4-18 mCherry cell survival,0.85
same,activity remaining,[14],97.7% (inactive)
same,fold change,[15]; stronger effect = lower value,0.701 (inactive)
same,fold change,[15]; [21],4.9
same,cell count,[15]; [22],7410
same,cell count,[15]; [23],10600
same,remaining NAD,[16],48 nM (active)
same,luciferase signal,[17],64 AU (inactive)
O=C1NCN(c2ccccc2)C12CCN(CCCOc1ccc(F)cc1)CC2,nuclear beta-catenin stimulation,[2]; at 10 µM,0.4% (inactive)
same,nuclear beta-catenin stimulation,"[2]; stimulation, at 2 µM",8.5%
same,viability decrease,[8],84.2% (active)
same,inhibition of viability,[10],59.4% (active)
same,viability decrease (inhibition),[11],91% (active)
same,viability decrease (inhibition),[12],87.1% (active)
CCOC(=O)C=C(C)C=CC[C@@H](C)CCCC(C)C,nuclear beta-catenin stimulation,[2]; at 10 µM,0.8% (inactive)
same,nuclear beta-catenin stimulation,"[2]; stimulation, at 2 µM",-0.1%
same,insulin secretion stimulation,[3],1.05% (inactive)
same,GLP1 secretion stimulation,[4],-6.5% (inactive)
C[C@]12C=CC(=O)C=C1CC[C@@H]1[C@@H]2CC[C@]2(C)C(=O)CC[C@@H]12,inhibition,[1],-9.35% (inactive)
CC(=O)[C@H]1CC[C@H]2[C@@H]3CC[C@H]4C[C@@H](O)CC[C@]4(C)[C@H]3CC[C@]12C,inhibition,[1],-19.3% (inactive)
CCCCN(CC)c1c([N+](=O)[O-])cc(C(F)(F)F)cc1[N+](=O)[O-],inhibition,[1],-9.8% (inactive)
CC(=O)O[C@H]1CC[C@]2(C)C3CC[C@]4(C)[C@@H](C5=CC(=O)OC5)[C@@H](OC(C)=O)C[C@]4(O)C3CC[C@@H]2C1 (stereo partly drawn),inhibition,[1],0.446% (inactive)
COc1cccc2c1C(=O)c1c(O)c3c(c(O)c1C2=O)C[C@@](O)(C(=O)CO)CC3OC1CC(N2CCOC(OC)C2)C(O)C(C)O1 (stereo partly drawn),nuclear beta-catenin stimulation,[2]; at 10 µM,13.6% (active)
same,nuclear beta-catenin stimulation,"[2]; stimulation, at 2 µM",47.6%
same,insulin secretion stimulation,[3],1.1% (inactive)
same,GLP1 secretion stimulation,[4],7.5% (inactive)
COC(=O)c1ccccc1C(=O)OC,nuclear beta-catenin stimulation,[2]; at 10 µM,-1.6% (inactive)
same,nuclear beta-catenin stimulation,"[2]; stimulation, at 2 µM",-0.6%
same,insulin secretion stimulation,[3],0.5% (inactive)
same,GLP1 secretion stimulation,[4],-5.4% (inactive)
C=CCN1CC[C@]23CCCC[C@H]2[C@H]1Cc1ccc(O)cc13,nuclear beta-catenin stimulation,[2]; at 10 µM,3.5% (inactive)
same,nuclear beta-catenin stimulation,"[2]; stimulation, at 2 µM",0.3%
same,insulin secretion stimulation,[3],12.2% (inactive)
same,GLP1 secretion stimulation,[4],8.3% (inactive)
CN1C[C@H](CNC(=O)OCc2ccccc2)C[C@@H]2c3cccc4c3c(cn4C)C[C@H]21,survival,[18],2.67 (inactive)
same,parasite load remaining,[7],77.5% (inactive) and 64.4% (inactive)
same,viability,[7],74.4% and 69.2%
same,nuclear beta-catenin stimulation,[2]; at 10 µM,53.7% (active)
same,nuclear beta-catenin stimulation,"[2]; stimulation, at 2 µM",5.7%
same,viability decrease,[8],93.3% (active)
same,inhibition of viability,[10],94% (active)
same,viability decrease (inhibition),[11],101% (active)
same,viability decrease (inhibition),[12],92.2% (active)
same,inhibition,[1],-7.03% (inactive)
same,fold change,[15]; stronger effect = lower value,0.705 (inactive) and 0.866 (inactive) and 0.969 (inactive)
same,fold change,[15]; [21],1.05 and 1.44 and 0.756
same,cell count,[15]; [22],1820 and 6760 and 7430
same,cell count,[15]; [23],2580 and 7810 and 7670
same,z-score,"[19]; MELAS cybrid survival, CellTiter-Glo 48 h, stronger effect = higher value",0.443 (inactive)
same,z-score,"[19]; Rieske KO mouse fibroblast survival, CellTiter-Glo 72 h",0.114
same,remaining NAD,[16],10 nM (inactive)
same,luciferase signal,[17],40 AU (inactive)
same,z-score,[20],-1.27 (inactive) and -0.62 (inactive)
CCCCSP(=O)(SCCCC)SCCCC,inhibition,[1],10.6% (inactive)
